Structures are written as SMILES. This is part of a sample that, as a whole, favours compounds with a hit. Of some 83,000 tested, about 20% had one in any assay.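 In brief: 96-well plates, 48 h treatment, single concentration, percent growth endpoint.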 Values without a mark were called inactive. The source made the active and inactive calls. How the source made its calls: active means growth percent below 10; inactive means the rest.

This experiment concerns HL-60(TB) leukemia. The experiment is described as follows: NCI-60 one-dose screen, 48 h (100 = growth as untreated, 0 = no growth, -100 = all killed). To be noted: 10 µM unless noted.
With `COc1cc(Nc2ncccc2C(=O)Nc2nc3ccc(F)cc3s2)cc(OC)c1OC`, the growth is 136%.

Consider `CCOc1ccc2nc(SCc3nc4n(n3)S(=O)(=O)c3ccccc3N4C)sc2c1`, for which the growth is 12.9%. In the case of `COc1ccc(-c2nnc(N3CCN(C(=O)CN4CCN(c5ccccc5)CC4)CC3)nc2-c2ccc(OC)cc2)cc1` it was -58.6% (active); in that of `CCCCNC(=O)NS(=O)(=O)c1ccc(N2N=C(c3ccc(C)cc3C)CC2c2ccc(OC)cc2)cc1` (configuration not stated), 17.4%.

On to `CCc1ccc(-c2nnc(COc3ccc(-c4nc5cc(Cl)c(Cl)cc5[nH]4)cc3OC)o2)cc1`, for which the growth was 105%. For `CCN(CC)CCC(=O)Nc1cccc2c1C(=O)c1c(c(O)c3ccccc3c1O)C2=O`, the growth was 27.8%. `Fc1ccc(-c2nnc(/C=C/c3cn(-c4ccccc4)nc3-c3ccccc3)o2)cc1`: the growth was 94.2%. To `Clc1ccc(-c2nc(-c3cccs3)no2)cc1` belongs 108%; to `CC(=O)Oc1cccc(S(=O)(=O)n2cc(C(=O)C(=O)Nc3ccncc3)c3ccccc32)c1`, 56.1%. With `COc1cc2c(cc1-c1c(C)noc1C)ncc1nc(C3CCC(F)(F)CC3)n([C@H](C)COC(F)F)c12`, the growth is 23.5%. In the case of `O=c1cc(-c2ccccc2)[nH]c2ccccc12` it was 45%; in that of `Brc1ccc2c(c1)-c1ccccc1C1=NCCN12`, 18.2%.

`Cc1nc2cc(Nc3nc(NCCO)nc(Nc4ccc(F)cc4)n3)ccc2n1Cc1ccccc1`: the growth is -26.8% (active). To `O=[N+]([O-])c1ccc(Sc2nc(Cl)nc(NC3CCCC3)n2)cc1` belongs -26% [100 µM] (active); to `COc1cccc2nc(Nc3ccc(NC(=O)c4ccc5ncccc5c4)cc3)ccc12`, 91%; to `Cc1ccc2sc3c(NCCN)nc4ccccc4c3c(=O)c2c1`, 53.3%. To `COC(=O)c1ccc(NC(N)=NCC(C)(C)COc2ccc(C(F)(F)F)cc2)nc1` belongs -49% (active); to `CCOC(=O)c1cnn(CC(C)O)c1NC(=O)NCc1cccc(F)c1` (configuration not stated), 90.5%; to `Cn1c(=O)c2c(nc(NC3=NS(=O)(=O)c4ccccc43)n2Cc2ccccc2)n(C)c1=O`, 112%. In the case of `O=S(=O)(O)c1ccc(N=NSc2ccc3ccccc3c2)cc1` it was 98.8%. With `CC/C=C\C[C@H](O)C/C=C1/C(=O)C=C[C@@H]1C/C=C\CCCC(=O)OC(C)C`, the growth is -38.3% (active). Consider `COc1ccc(CCN2C(=O)CCSC2=S)cc1OC`, for which the growth was 98.1%. In the case of `NCCNc1nc2ccccc2c2c(=O)c3cccc(F)c3sc12` it was 53%. Take `COc1ccc(OC)c(/C=C2\Oc3cc(OCCN4CCCC4)ccc3C2=O)c1`: the growth was 69.2%.

Take `C=C1C(=O)O[C@H]2[C@H]1CC/C(CNC(=O)/C=C/c1cc(OC)c(OC)c(OC)c1)=C\CC[C@@]1(C)O[C@@H]21`: the growth was -33.3% (active). Take `O=C(Nc1ccc(N2CCNCC2)cc1)c1[nH]ncc1Nc1ncnc2sc3c(c12)CCC3`: the growth was -49.6% (active).

For `CC(=O)Oc1cc2cnc3c4cc(OC(C)=O)c(OC(C)=O)cc4ccc3c2cc1OC(C)=O`, the growth was -2.79% (active). With `C=C1C(=O)O[C@H]2[C@H]1CC/C(COC(=O)c1cc3ccccc3s1)=C\CC[C@@]1(C)O[C@@H]21`, the growth is -33.8% (active). In the case of `Nc1ncnc2c1N=C(c1ccc3c(c1)OCO3)CC(c1cccc(Nc3ccnc4cc(C(F)(F)F)ccc34)c1)N2` (configuration not stated) it was 92.9%; in that of `COc1cccc(C2=NN3C(C2)c2ccccc2OC3c2ccc(/C=C3\SC(=O)NC3=O)cc2)c1` (configuration not stated), 100%; in that of `O=[N+]([O-])c1ccc(N=Nc2c(O)c(N=Nc3cc([N+](=O)[O-])cc([N+](=O)[O-])c3O)cc(N=Nc3cc(S(=O)(=O)O)cc4cc(S(=O)(=O)O)cc(O)c34)c2O)cc1`, 87.2%. As to `C#CCn1c(-c2cc(OC)c(OC)cc2Br)nc(-c2ccccc2)c1-c1ccccc1`, the growth was 24.5%.

Regarding `COc1ccc(OC)c(/C=C2\Oc3cc(OCCCN4CCCC4)ccc3C2=O)c1`, the growth is 87.5%. To `N=C(N)c1ccc(-c2ccc(-c3ccc(Cl)c(Cl)c3)s2)nc1` belongs -43.9% (active).

In the case of `Cc1ccc2c(c1)=C/C(=C\c1cc(-c3ccccc3)[nH]c1O)C(=O)N=2`, the growth is -4.3% (active).

As for `O=S(=O)(Oc1ccc(-c2ccc3sccc3c2)cc1)c1ccccc1`, the growth was 99.6%. Turning to `CCNC(=O)C#Cc1ccc2c(C(=Nc3ccc(CN(C)C)cc3)c3ccccc3)c(O)[nH]c2c1`, the growth was -7.13% (active).

Values taken from PubChem BioAssay (NCI).
